Screening data as filed in PubChem BioAssay.
Most compounds without a hit are left out; they make up all but 4.5% or so of the library.
PfHsp40 yeast – rescue of yeast from PfHsp40 toxicity, primary screen, S. cerevisiae, ATP luminescence; S. cerevisiae expressing PfHsp40, growth rescue; growth rescue, % at 12.5 µM; 340,000 compounds, 0.68% hits; in the data active = growth rescue above about 28%, passing the limit was not always enough;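 also: yeast W303a lacking pdr1 and pdr3 grown in galactose medium; growth measured after three days at 30 °C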
PrP UTR inh – inhibition of PrP 5' UTR reporter expression; cell-based PrP 5' UTR mRNA reporter, plate reader; inhibition, % (test concentration not listed); 340,000 compounds, 0.35% hits; in the data active = inhibition above about 52%; also: 0 = median of the neutral control wells
PrPC TRFRET – inhibitors of human cell surface prion protein PrPC, primary screen, cell-based, TR-FRET; 370,000 compounds, 0.43% hits; Major prion protein (Homo sapiens), P04156; AID 720596, 2013; TR-FRET read-out; inhibition, % at 13.8 µM; in the data active = inhibition above about 24%; also: 0% = median of the test wells and 100% = reference compound wells
FBA Mtb inh – Mtb FBA enzyme inhibitors, primary screen, biochemical, fluorescence, strain H37Rv; Fructose-bisphosphate aldolase (Mycobacterium tuberculosis (strain ATCC 25618 / H37Rv)), …; purified M. tuberculosis FBA, fluorescence read-out; inhibition, % at 1 µM; 360,000 compounds, 2.3% hits;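 also: 0% = vehicle and 100% = reference inhibitor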
Target sequence (P9WQA3 whole entry, looked up): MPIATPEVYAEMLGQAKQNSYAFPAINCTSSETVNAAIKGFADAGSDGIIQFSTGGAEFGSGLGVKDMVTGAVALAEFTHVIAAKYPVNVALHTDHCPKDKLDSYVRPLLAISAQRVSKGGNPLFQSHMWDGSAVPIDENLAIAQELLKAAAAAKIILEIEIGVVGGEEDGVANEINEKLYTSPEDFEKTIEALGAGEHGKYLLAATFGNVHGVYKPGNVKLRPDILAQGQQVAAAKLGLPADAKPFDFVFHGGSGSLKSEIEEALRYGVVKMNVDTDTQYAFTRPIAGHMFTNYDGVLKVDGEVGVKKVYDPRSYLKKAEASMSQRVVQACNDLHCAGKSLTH
BJeLR lethal – MLPCN primary cell-based screen for lethality selective to Ras in HRASV12 cells; 300,000 compounds, 0.17% hits; inhibition, % (concentration not given with the values); AID 1554, 2009; BJeLR (HRASV12) viability, CellTiter-Glo ATP luminescence, 48 h; in the data active = inhibition above about 50%
GDH-TPI counter-1 – GDH-TPI coupling enzyme inhibitors, primary screen, artefact control for M. tuberculosis FBA inhibitor project, biochemical, absorbance, full deck; GDH-TPI coupled enzyme counterscreen, NADH absorbance; inhibition, % at 4.8 µM; 360,000 compounds, 1.2% hits; AID 588335, 2011; in the data active = inhibition above about 30%;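 also: 0% = DMSO wells and 100% = wells lacking the enzyme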
Mtb FBA inh conf – M. tuberculosis aldolase blockers, biochemical, fluorescence, strain H37Rv, confirmation; shares compounds with FBA Mtb inh; purified M. tuberculosis FBA, fluorescence read-out; inhibition, % at 1 µM; 5,600 compounds, 78% hits; AID 651616, 2012;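 also: 0% = vehicle wells and 100% = reference inhibitor wells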
GDH-TPI counter-2 – GDH-TPI coupling enzyme inhibitors, artefact control for M. tuberculosis FBA inhibitor project, biochemical, fluorescence, high throughput. shares compounds with FBA Mtb inh. GDH-TPI coupled enzyme counterscreen. inhibition, % at 1 µM. 5,600 compounds, 81% hits; in the data active = inhibition above about 10%
GDH-TPI DR – GDH-TPI coupling enzyme inhibitors, dose response, artefact control for M. tuberculosis FBA inhibitor project, biochemical, fluorescence, IC50; shares compounds with FBA Mtb inh; GDH-TPI coupled enzyme assay, artifact counterscreen; IC50, µM; 170 compounds, 79% hits; call rule not given here
* = called active by the depositor; ? = inconclusive; . = no result shown; + = active, no number. Rule as the data show it, unless noted: active = inhibition above about 27%; inactive = the rest.

SMILES	PfHsp40 yeast	PrP UTR inh	PrPC TRFRET	FBA Mtb inh	BJeLR lethal	GDH-TPI counter-1	Mtb FBA inh conf	GDH-TPI counter-2	others
CN(C)c1ccc(CNc2ccc3c(c2)ncn3C(C)(C)C)cc1	2	3	11	5	-13	11	.	.
Cc1ccc(N2C(=O)CC(C)(C)CC2=O)cc1Cl	6	-21	-8	1	6	1	.	.
COc1cc2c3cc1Oc1c(OC)c(OC)cc4c1[C@H](Cc1ccc(cc1)Oc1cc(ccc1O)C[C@H]3N(C)CC2)N(C)CC4	0	-21	-5	-2	.	4	.	.
CCOC(=O)c1c(-c2ccccc2Cl)cn2ccccc12	0	-33	1	61*	3	12	74*	68*
COc1cc2c(cc1OC)C(C)N(C(=O)c1cccs1)CC2 (stereo not given)	3	-24	-2	-1	-9	-6	.	.
CCCCNC(=O)CCC(=O)Nc1ccc2nc(N3CCCCC3)cc(C)c2c1	13	-48	2	78*	-3	5	+	145*
COc1ccc(-c2cc(-c3nnc(SCC(=O)Nc4nccs4)n3N)[nH]n2)cc1	.	.	7	.	.	.	.	.
O=C(CSc1nnc(-c2cnccn2)n1-c1ccccc1)c1ccccc1Br	.	.	-3	.	.	.	.	.
COC(=O)[C@H](CC(C)C)N(CCCc1cn(CC2CCCCC2)nn1)S(=O)(=O)c1ccccc1Br	.	.	2	.	.	.	.	.
CCN(CC)C(=O)CSc1ncnc2sc(C)c(C)c12	1	-26	3	2	-4	-2	.	.
Cc1ccccc1CS(=O)(=O)CCC(=O)N1CCN(c2ccc(N3CCOCC3)nn2)CC1	0	-19	-14	35*	-11	0	66*	60*
COC(=O)C1=CN(Cc2ccc(F)cc2)C=C(C(=O)OC)C1c1cc(OC)c(OC)c(OC)c1	6	-6	-8	29*	7	2	10	9	GDH-TPI DR=2.9*
CCN1CCN(CCCNC(=O)c2ccc3c(c2)N(Cc2ccc(C)cc2)CCS3)CC1	1	-9	.	76*	7	9	131*	102*
COc1ccc(-c2nc3ccccn3c2NC2CCCCC2)cc1SC1CCCCC1	?	-22	5	44*	3	6	132*	115*
CC(C)CSc1ncccc1-c1nc2ccccc2[nH]1	.	.	-3	.	.	.	.	.
c1csc(-c2nc3c4ccccc4c4ccccc4c3[nH]2)c1	-1	0	5	58*	2	7	+	+
O=C(NCCc1c[nH]c2ccccc12)OCc1cn(Cc2cccc(F)c2F)nn1	.	.	11	.	.	.	.	.
COc1ccc(NC2CCCN(Cc3cccc4cnccc34)C2)cc1 (stereo not given)	1	-10	-5	2	-10	15	.	.
CC(C)n1ncc2c(C(=O)NCC(=O)Nc3ccccc3Br)cc(C3CC3)nc21	3	6	.	30*	.	5	-2	0
Cc1oc2cc(O)ccc2c(=O)c1Oc1ccccc1	0	-11	2	101*	-1	22	83*	59*
Cc1ccc(Nc2nnc(-c3ccccc3N)o2)cc1C	-2	-154	8	49*	-8	7	11	3	GDH-TPI DR=3.1*
Cc1cccc(-n2c(-c3csc(C(C)C)c3)n[nH]c2=S)c1	-2	11	-2	4	5	-10	.	.
O=C(CN1CCCC1)Nc1ccc(-c2nc3cc(NC(=O)CN4CCCC4)ccc3o2)cc1	0	-51	-8	107*	16	24	30*	24*
Cc1nc(C(=O)NNC(=O)c2ccc(C(F)(F)F)cc2)cs1	.	.	5	0	-4	17	.	.
CN(C)CCCN(C(=O)c1ccc(S(=O)(=O)N(C)C2CCCCC2)cc1)c1nc2ccc(Br)cc2s1	0	-10	-11	5	6	7	.	.
SMILES	PfHsp40 yeast	PrP UTR inh	PrPC TRFRET	FBA Mtb inh	BJeLR lethal	GDH-TPI counter-1	Mtb FBA inh conf	GDH-TPI counter-2	others
CC(=O)Oc1ccc2c(C)cc(=O)[nH]c2c1	0	-12	2	58*	4	8	10	-3
CN(C(=O)c1ccncc1)c1nnc(-c2ccccn2)s1	-1	-29	3	48*	-5	-3	146*	133*
COC(=O)/C=C1\S/C(=N/NC(=O)c2ccccc2)NC1=O	0	-5	-16	-3	-9	30	.	.
CCOC(=O)C1=C(COC(=O)/C=C/c2ccc(SC)cc2)NC(=O)NC1C (stereo not given)	-1	-9	-3	40*	-3	19	35*	23*
CCOC(=O)C1CCN(C(=O)c2cc3c(s2)-c2ccccc2OC3)CC1	-1	-9	16	85*	-7	26	3	-3
C[C@H]1[C@@H](OC(=O)NCc2cccc(C(F)(F)F)c2)CC[C@@]23CCCN2C(=O)CCC[C@@H]13	.	.	7	.	.	.	.	.
CC(=O)NN1C(=O)c2ccccc2NC1c1cccnc1 (stereo not given)	-2	-30	9	30*	0	0	77*	72*
COc1ccc(C2SCC(=O)N2c2c(C)n(C)n(-c3ccccc3)c2=O)cc1OC (stereo not given)	1	16	-3	47*	7	-1	58*	45*
COc1ccc(CNC(=O)C[C@H]2C[C@H](C(=O)N3CCOCC3)[C@@]3(C)c4[nH]c5cc(-c6ccco6)ccc5c4CCN3C2=O)cc1OC	8	-10	-5	36*	.	1	+	+
Cc1c(N=Cc2c(O)n(Cc3ccccc3)c(=O)[nH]c2=O)c(=O)n(-c2ccccc2)n1C	1	-13	5	-3	4	17	.	.
Cc1ccccc1N(CC(=O)N1CCN(c2ccccc2)CC1)S(C)(=O)=O	0	-18	-1	28*	5	4	52*	37*
